ROS inducer: ROS inducers in U2OS cancer cells, primary screen, cell-based, H2DCF-DA fluorescence | ROS induction (% of piperlongumine), % at 10 µM | U2OS ROS induction | AID 624156, 2012 | 2% of 46,000 active; in the data active means ROS induction above about 79%, passing the limit was not always enough;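 further: 0% = DMSO vehicle median and 100% = reference compound median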
NOMO-1 viab: NOMO-1 AML cell viability reduction, primary screen, STK33 inhibitor project, CellTiter-Glo luminescence | NOMO-1 AML viability, 72 h | inhibition, % (concentration not given with the values) | 7.5% of 37,000 active | AID 2330, 2010; in the data active means inhibition above about 80%
PD-1 reverse act: activators reversing PD-1 mediated T-cell inhibition, primary screen, luminescence, primary human CD4 T cells, PD-L1 beads; CellTiter-Glo 96 h; 29,000 tested, under 10 active; activation, % (concentration not given with the values); call rule not given here;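 further: 0% = median vehicle wells and 100% = positive control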
YB-1 expression: inhibitors of YB-1 gene expression, primary screen, cell-based, fluorescence | AID 434959, 2010 | 0.37% of 30,000 active | U2OS, qRT-PCR YB-1 vs CDIP delta delta Cp, 16 h; hits give high values; zero = DMSO, each unit about twofold | delta delta Cp (YB-1 minus CDIP) (concentration not given with the values);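 active means delta delta Cp rounded down to an integer at or above 3, about 3 SD of DMSO wells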;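 further: higher means less YB-1 transcript or more CDIP transcript relative to DMSO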
* = called active by the depositor; · = no result shown. The entries come from a sample that favours hits as a whole.

SMILES | ROS inducer | NOMO-1 viab | PD-1 reverse act | YB-1 expression
COc1cc2c(c(N)c1OC)C(=O)/C(=C/c1cc(C)c(O)c(C)c1)C2 | 34 | 97* | -11 | 0.47
C[C@H](CO)N1C[C@H](C)[C@H](CN(C)Cc2ccncc2)Oc2ccc(NC(=O)Nc3cccc4ccccc34)cc2CC1=O | 34 | 125* | · | -0.11
C[C@@H]1CCCCO[C@H](CN(C)Cc2ccc(C(F)(F)F)cc2)[C@@H](C)CN([C@H](C)CO)C(=O)c2cc(NC(=O)C3CCCCC3)ccc2O1 | 87* | 72 | -5 | -0.5
C[C@H](CO)N1C[C@H](C)[C@H](CN(C)C(=O)Nc2ccc3c(c2)OCO3)Oc2ccc(NS(C)(=O)=O)cc2CC1=O | 123* | 10 | 2 | 0.12
Cc1cc(C)c(NC(=O)CN(C)S(=O)(=O)c2ccc3ccccc3c2)c(C)c1 | 4 | 30 | 1 | ·
CC(=O)c1ccc(NC(=O)CCCC(=O)O)cc1 | 5 | 21 | 3 | ·
C[C@H]1CN([C@@H](C)CO)C(=O)c2cccc(NS(C)(=O)=O)c2O[C@@H]1CN(C)Cc1ccc(C(=O)Nc2ccccc2N)cc1 | 18 | 12 | -1 | -0.27
Cc1noc(C)c1NC(=O)N(C)C[C@H]1Oc2ccc(NS(=O)(=O)c3c(C)noc3C)cc2CC(=O)N([C@@H](C)CO)C[C@@H]1C | 4 | 15 | · | 0.044
C[C@@H]1CN([C@H](C)CO)C(=O)c2cccc(NC(=O)Nc3ccc(F)cc3)c2O[C@@H]1CN(C)Cc1ccc(Cl)c(Cl)c1 | 4 | 31 | -1 | -0.39
Cc1cc(C)nc(S/C=C/C(=O)c2ccc(Cl)cc2)n1 | 0 | 121* | -1 | 0.23
C[C@@H]1CN([C@H](C)CO)C(=O)Cc2cc(NC(=O)C3CCCCC3)ccc2O[C@@H]1CN(C)Cc1ccc(-c2ccccc2)cc1 | 42 | 113* | -4 | 0.069
CN(Cc1ccccc1)c1nnc(NC(=O)c2cc(-c3ccc(Br)cc3)on2)s1 | -16 | · | · | ·
CC1(C)CC[C@]2(C(=O)O)CC[C@]3(C)C(=CCC4[C@@]5(C)CC[C@H](O[C@@H]6O[C@H](CO)[C@@H](O)[C@H](O)[C@H]6O)C(C)(C)C5CC[C@]43C)[C@@H]2C1 (some centres not stated) | -22 | 120* | -10 | -0.53
C[C@@H]1CN([C@H](C)CO)C(=O)Cc2cc(NS(=O)(=O)c3cn(C)cn3)ccc2O[C@H]1CN(C)Cc1ccc(-c2ccccc2)cc1 | 33 | -1 | 0 | 0.01
Cc1noc(C)c1NC(=O)N(C)C[C@@H]1Oc2ccc(NS(=O)(=O)c3cccs3)cc2CC(=O)N([C@@H](C)CO)C[C@@H]1C | -6 | -4 | · | 15*
C[C@H]1CN([C@@H](C)CO)C(=O)c2cccc(NC(=O)CCCCCC(=O)Nc3ccccc3N)c2O[C@H]1CN(C)S(=O)(=O)c1ccccc1 | -9 | 65 | 0 | -0.62
O=S(=O)(c1cccc(-c2nnc(-c3ccccc3)o2)c1)N1CCCC1 | 60 | 59 | -1 | -0.14
C[C@@H]1CN([C@@H](C)CO)C(=O)Cc2cc(NC(=O)Nc3ccc(C(F)(F)F)cc3)ccc2O[C@@H]1CN(C)C(=O)Nc1cccc2ccccc12 | 4 | 83* | -2 | 0.14
C=C1CCC2C(C)(CO)CCCC2(C)C1CC/C(C)=C/C(=O)O (configuration not stated) | -6 | · | · | -0.61
C[C@@H]1CN([C@H](C)CO)C(=O)c2cc(NC(=O)CCCCCC(=O)Nc3ccccc3N)ccc2O[C@@H]1CN(C)Cc1ccc(Cl)c(Cl)c1 | 51 | · | · | -0.21
O=S(=O)(N[C@@H]1CCN(Cc2ccc(OCCO)cc2)C1)c1cccc2cccnc12 | 7 | · | · | 0.17
C=CCN1C(=O)C2C3C=CC(C3)C2C1=O (configuration not stated) | -1 | · | · | ·
CCOC(=O)CCS(=O)(=O)c1nc(-c2ccccc2)cc(C(F)(F)F)n1 | 71 | 115* | -16 | ·
C=C1C(=O)O[C@H]2C1CCC(C)=C1C(=O)C=C(C)[C@@]12O (some centres not stated) | 69 | 106* | -5 | 0.18
Cc1c(C(=O)NCCCN2CCOCC2)oc2ccc3c(c12)C(=O)CC(C)(c1ccc(Cl)cc1)O3 (configuration not stated) | 1 | · | · | ·
SMILES | ROS inducer | NOMO-1 viab | PD-1 reverse act | YB-1 expression
C=CCN1C(=O)NC(=O)/C(=C\c2cn(Cc3ccccc3)c3ccccc23)C1=O | 155* | · | · | ·
Cc1ccc(S(=O)(=O)Nc2cccc3c2O[C@@H](CN(C)Cc2ccc(C(=O)Nc4ccccc4N)cc2)[C@@H](C)CN([C@H](C)CO)C3=O)cc1 | 24 | 137* | 0 | -0.1
CCOC(=O)c1cnc2ccc(OCC)cc2c1N1CCN(c2ccccc2)CC1 | 128* | 67 | -1 | 0.49
Cc1ccccc1-c1cc(C(=O)NCCCn2cc(Br)cn2)c2ccccc2n1 | · | 7 | · | ·
C=C1C(C2(C)C=CC(=O)C(C)(C)C2CC(=O)OC)CC[C@@]2(C)[C@H](c3ccoc3)OC(=O)C3OC132 (some centres not stated) | 17 | 110* | · | 0.62
C/C(CCc1oc2ccccc2c1-c1ccc(C)o1)=N\O | 6 | 108* | -1 | 0.23
COc1ccc(S(=O)(=O)Nc2ccc3c(c2)CC(=O)N([C@H](C)CO)C[C@@H](C)[C@@H](CN(C)Cc2ccc(Oc4ccccc4)cc2)O3)cc1 | 6 | 116* | -2 | -0.093
C[C@@H]1CN([C@@H](C)CO)C(=O)Cc2cc(NC(=O)Nc3cccc4ccccc34)ccc2O[C@@H]1CN(C)Cc1ccc(-c2ccccc2)cc1 | 7 | 52 | -1 | 0.19
COC(=O)C1=C(C)NC(C)=C(C(=O)OC)C1c1ccc(C(C)C)cc1 | 13 | 110* | 0 | 0.12
C[C@H](CO)N1C[C@H](C)[C@H](CN(C)Cc2ccc(Cl)c(Cl)c2)Oc2c(NC(=O)Nc3ccc(F)cc3)cccc2C1=O | 9 | 99* | -3 | -0.59
C[C@@H]1CN([C@H](C)CO)C(=O)c2cccc(NC(=O)Nc3cccc4ccccc34)c2O[C@@H]1CN(C)Cc1ccc(C(F)(F)F)cc1 | 3 | 98* | -1 | 0.42

Source: PubChem BioAssay
